ASM inhibitor – blocks human secretory acid sphingomyelinase; AID 504937; Potency, µM (doses to about 57.5 µM), inactives show at the top dose activity change, negative = inhibition, usual class: inhibitors; hit rate 0.006% among 340,000; placental ASM, HMU-PC fluorogenic substrate, 60 min; P17405
Target sequence (P17405 47-631 limits assumed): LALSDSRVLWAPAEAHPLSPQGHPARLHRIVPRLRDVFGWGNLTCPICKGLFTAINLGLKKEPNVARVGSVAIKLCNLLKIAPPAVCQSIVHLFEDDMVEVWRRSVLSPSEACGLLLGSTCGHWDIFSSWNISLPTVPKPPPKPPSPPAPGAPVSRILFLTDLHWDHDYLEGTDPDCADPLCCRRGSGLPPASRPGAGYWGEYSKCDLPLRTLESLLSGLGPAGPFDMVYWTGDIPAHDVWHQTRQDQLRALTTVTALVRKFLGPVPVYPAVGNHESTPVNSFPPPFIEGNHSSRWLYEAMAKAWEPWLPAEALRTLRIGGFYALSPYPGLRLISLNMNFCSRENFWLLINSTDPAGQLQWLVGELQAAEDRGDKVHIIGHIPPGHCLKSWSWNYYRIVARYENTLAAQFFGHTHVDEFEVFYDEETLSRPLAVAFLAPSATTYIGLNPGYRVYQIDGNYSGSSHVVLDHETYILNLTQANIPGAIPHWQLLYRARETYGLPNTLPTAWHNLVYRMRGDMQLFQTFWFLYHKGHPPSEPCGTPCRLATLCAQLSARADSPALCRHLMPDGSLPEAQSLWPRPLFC
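Fluorescence read-out (Ex 386 nm, Em 447 nm) after stopping the reaction at pH 10. Enzyme: ASM from human placenta; substrate HMU-PC0, 9 uM final; 60 min, 37 °C. Compound preincubation 10 min, ambient temperature.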
AT treatment – potential ataxia-telangiectasia treatments restoring KAP-1 phosphorylation | hit rate 0.19% among 320,000 | F2112 A-T fibroblasts, KAP-1 phosphorylation AlphaLISA; neocarzinostatin DNA damage 30 min before lysis | Potency, µM (doses to about 57.5 µM), without a hit: at the top dose activation, usual class: activators; note: % of control where 0% means no effect; nearly all actives have a fitted effect of over 45% in size
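ATM-like activity read as KAP-1 phosphorylation via AlphaLISA donor/acceptor antibody pairs after lysis and 6 hr at 25C. Cells were ATM-null patient fibroblasts (F2112, hTERT), dosed 60 min, then exposed to the DSB inducer NCS for 30 min.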
p53 reactivation – restores transcriptional activity of mutant p53 | AID 504706 | hit rate 0.063% among 320,000 | Potency, µM (highest dose often 92.2 µM), for the others: at the highest dose activity change, positive = activation, hits mostly activators | H1299 p53-A138V BP100-luciferase reporter, luminescence, 24 h; note: % of control where 0% means no effect; nearly all actives have a fitted effect of over 45% in size
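H1299 (p53-null), stable ts p53-A138V + BP100-Luc; 1000 cells/well, Opti-MEM/10% FBS; cpd 4 pt, 1:5; 24 h, 37 deg C, 5% CO2; detection reagent 10 min RT; luminescence.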
N370S GC – inhibits or activates N370S mutant glucocerebrosidase; P04062; N370S GC spleen homogenate, 4MU-glucoside fluorescence; Potency, µM (top dose mostly 59.4 µM), inactives show at the highest dose activity change, negative = inhibition, actives largely listed as inhibitors; hit rate 0.092% among 330,000;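 note: 0% = full enzyme activity and -100% = no enzyme basal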
Active calls of the source: *; [ ] = remark or other dose. Sampled rows, rich in hits. Any-hit rate of the full collection: about 0.3%. Calls come from the whole dose curve; as a rule, active = well fitted curve in the direction sought with a large enough effect; inconclusive = small, poorly fitted or top-dose-only effect, or another doubt; inactive = no such curve, though single readings can be large; an effect the other way counts as inactive or inconclusive. Potency is the fitted concentration of half-maximal effect.

Results for Cc1ccc(C(C)C)c(OCCN2CCc3ccccc3C2)c1 ?
ASM inhibitor: 0%; AT treatment: 35µM*; p53 reactivation: -4%; N370S GC: -16%

How did CCn1c(=N)n(CC(=O)c2ccc(Cl)c(Cl)c2)c2ccccc21 do in these assays?
ASM inhibitor: -8%; AT treatment: 28µM*; p53 reactivation: 25%; N370S GC: -9%

How did Cc1ccccc1-c1nccc(NCc2cccs2)n1 do in these assays?
N370S GC: 4.5µM*

What do the screens show for `Cc1ccc(-c2nc3c(c(SCC(=O)Nc4cccc(C(=O)O)c4)n2)Cc2cccc(C)c2O3)cc1`?
AT treatment: 0%; N370S GC: -5%

Results for COC(=O)c1c(-c2ccc(OC)cc2)sc2cc3c(cc12)OCO3 ?
ASM inhibitor: 105%; AT treatment: 36%; p53 reactivation: inconclusive

How did N#C/C(=C\c1ccccc1[N+](=O)[O-])C(=O)NCc1ccccc1 do in these assays?
ASM inhibitor: -2%; AT treatment: 10%; p53 reactivation: -10%; N370S GC: 1%

How did Cc1cc(C)cc(NC(=O)CN2CCN(c3ccccc3)CC2)c1 do in these assays?
ASM inhibitor: 2%; AT treatment: 10µM*; p53 reactivation: -3%; N370S GC: -4%

What do the screens show for `CCC[C@@H]1CCCC/C=C\CCCC(=O)OCCN1C(=O)OC(C)(C)C`?
ASM inhibitor: -17%; AT treatment: 25µM*; p53 reactivation: 0%

How did CCCCCCc1cc2cc(S(=O)(=O)c3ccc(F)c(Cl)c3)c(=O)oc2cc1O do in these assays?
ASM inhibitor: inactive; AT treatment: 28µM*; p53 reactivation: 14%; N370S GC: -6%

How did OCC1OC(Oc2c[nH]c3ccccc23)C(O)C(O)C1O (centres undefined) do in these assays?
ASM inhibitor: 1%; AT treatment: 28µM*; p53 reactivation: 1%; N370S GC: -9%

Results for O=C(C1=C[C@@H](c2ccc(Br)cc2)C[C@@H](OCc2ccc(CO)cc2)O1)N1CCN(Cc2ccccc2)CC1 ?
ASM inhibitor: -7%; AT treatment: -2%; p53 reactivation: 2%; N370S GC: 14µM*

How did CN(C)c1ccc(-c2ccc(C3C4C=CCCC4(C)C(=O)N3Cc3ccccc3)c(F)c2)cc1 (centres undefined) do in these assays?
N370S GC: -1%

How did COc1cccc(-c2nccc(NCc3cccs3)n2)c1 do in these assays?
N370S GC: 4µM*

What do the screens show for `NCC(=O)N[C@@H](CCCN=C(N)N)C(=O)NCC(=O)N[C@@H](CCC(=O)O)C(=O)N[C@@H](CO)C(=O)O`?
N370S GC: -2%

How did Cc1ccc(OCCn2c(C)c(/C=N/n3cnnc3)c3ccccc32)cc1 do in these assays?
ASM inhibitor: -8%; AT treatment: -5%; p53 reactivation: -6%; N370S GC: -7%

What do the screens show for `O=C(CSc1nc2ccccc2[nH]1)Nc1ccccc1F`?
ASM inhibitor: 2%; AT treatment: 3%; p53 reactivation: -5%; N370S GC: 25%

Results for COc1ccc(-c2nnc3n2N=C(c2c(OC)cccc2OC)CS3)cc1OC ?
N370S GC: -9%

How did CC#CCN1c2ccccc2[C@]23C[C@@H](C(=O)OC)N(C(=O)c4cccs4)C2=NC(C(=O)OC)=C(C(=O)OC)[C@H]13 do in these assays?
N370S GC: 1%[12.8 µM]

Results for Cc1cc(NCCOCCO)n2ncc(-c3ccc(Cl)cc3)c2n1 ?
ASM inhibitor: 7%; AT treatment: 21%; p53 reactivation: 40µM*; N370S GC: 9%

Results for CCN1CCN(C(=O)N[C@H](C(=O)N[C@@H]2C(=O)N3C(C(=O)O)=C(CSc4nnnn4C)CS[C@@H]23)c2ccc(O)cc2)C(=O)C1=O ?
N370S GC: 16%[21.6 µM]

What do the screens show for `CN(Cc1ccccc1)C(=O)c1cccc(N2C(=O)C3CC=CCC3C2=O)c1` (centres undefined)?
ASM inhibitor: 2%; AT treatment: 3.2µM*; p53 reactivation: -7%; N370S GC: -5%

How did CCOC(=O)N1CCN(Cc2nnc(-c3ccccc3C)o2)CC1 do in these assays?
ASM inhibitor: -3%; AT treatment: 20µM*; p53 reactivation: 15%; N370S GC: -5%

How did C#CCOCCOCCOCCNc1nc(N2CCN(C(=O)CCCCCCCCCCNC(=O)[C@H](CCCN=C(N)N)n3cc(C[C@@H](C)CC)nn3)CC2)nc(N2CCN(C(=O)CCCCCCCCCCNC(=O)[C@@H]([C@H](C)CC)n3cc(CCCCCN)nn3)CC2)n1 do in these assays?
AT treatment: -6%; p53 reactivation: -29%; N370S GC: 5.6µM*

Results for O=C1/C(=C/c2cccs2)Cc2ccccc21 ?
ASM inhibitor: 3%; AT treatment: -5%; p53 reactivation: 40µM*; N370S GC: 8%

How did C=C(C)C(=O)OCCOC(=O)C(=C)C do in these assays?
N370S GC: 2%

What do the screens show for `CC[n+]1c(C)cc2c(sc3ccccc32)c1C`?
ASM inhibitor: 83%; AT treatment: 3%; p53 reactivation: 5%; N370S GC: 0%

Results for Cc1ccn2c(NCc3ccc4c(c3)OCO4)c(-c3ccc(O)cc3)nc2c1 ?
ASM inhibitor: 106%; AT treatment: 7%; p53 reactivation: 0%; N370S GC: 13µM*

What do the screens show for `CCCCCCCc1cc2c(cn1)=C(OC)C(C)(OC(C)=O)C(=O)C=2Cl` (centres undefined)?
N370S GC: 0%

What do the screens show for `Cc1ccc(C)c(-c2nn(-c3cc(N4CCN(CCO)CC4)ccc3[N+](=O)[O-])c(=O)c3ccccc23)c1`?
ASM inhibitor: -21%; AT treatment: -7%; p53 reactivation: -4%; N370S GC: 16µM*

How did COc1ccc(Nc2cc(O)c3ncccc3c2)cc1 do in these assays?
AT treatment: -9%

Results for c1ccc2c(c1)ccc1ccccc12 ?
ASM inhibitor: -5%; AT treatment: 2%; p53 reactivation: 4%; N370S GC: -1%

How did C=C1C(=O)O[C@@H]2C[C@@H](C)[C@@H]3C=CC(=O)[C@@]3(C)[C@@H](OC(C)=O)[C@H]12 do in these assays?
ASM inhibitor: 5%; AT treatment: 10%; p53 reactivation: -14%; N370S GC: -3%

Results for COc1ccc(C=C(c2nc3ccccc3s2)c2nc3ccccc3s2)cc1O ?
ASM inhibitor: -5%; AT treatment: 28µM*; p53 reactivation: inconclusive; N370S GC: -14%

What do the screens show for `Cc1ccc(S(=O)(=O)c2cc3ccc(O)cc3oc2=O)cc1C`?
ASM inhibitor: inactive; AT treatment: 20µM*; p53 reactivation: 0%; N370S GC: inconclusive

Bioassay records (PubChem BioAssay)
